# High-throughput results as filed in PubChem BioAssay.
# The list is not random: actives were taken first. Their share in the collection is about 8.8%.
# IL1B secr inh – blocks inflammasome-driven IL-1 beta release | THP-1 LPS/ATP IL-1B secretion, AlphaLISA, 16 h; active compounds read low | activity change, % at 57.5 µM | hit rate 4.7% among 360,000 | AID 743279; in the data active = activity change below about -50%; inconclusive = mostly about -30% to -49%
#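 Secreted IL-1B measured by AlphaLISA bead assay after 16 h compound exposure of THP-1 cells; compounds (final up to 57.5 uM) added 1 h before LPS (250 ng/mL) and ATP (1.25 mM) stimulation; lower signal means less secretion.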
# KB-3-1 cytotox – KB-3-1 parental cell cytotoxicity | KB-3-1 viability, CellTiter-Glo ATP luminescence, 72 h | Potency, µM (top dose mostly 46.1 µM), actives largely listed as cytotoxic | hit rate 1.4% among 400,000; also: potency is read from the fitted curve at half-maximal effect; nearly all actives have a fitted effect of over 60% in size
#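 Luminescent ATP read-out (CellTiter-Glo) measures survival of drug-naive KB-3-1 cells after 72 h compound exposure at 37 °C. Titration series was screened from lowest to highest concentration, with DMSO vehicle plates as background controls.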
# KB-V1 cytotox – KB-V1 MDR subline cytotoxicity; hit rate 3.4% among 400,000; KB-V1 MDR cells viability, CellTiter-Glo, 72 h; Potency, µM (series often up to 46.1 µM), actives largely listed as cytotoxic; AID 1347076; also: potency is read from the fitted curve at half-maximal effect; nearly all actives have a fitted effect of over 60% in size
#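 KB-V1 MDR subline cells in DMEM (phenol-red free, 10% FBS) exposed to compounds in qHTS concentration series for 72 h at 37 degrees C. Viability read by CellTiter-Glo luminescence; concentration-effect curves fitted after normalization and correction.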
# HT1080 IDH1KD tx – HT-1080 IDH1 knockdown cell toxicity (counter line); HT-1080 IDH1 knockdown viability, ATP luminescence, 48 h; AID 686971; Potency, µM (doses to about 46.1 µM), for the others: at the top dose activity, negative = toxicity, hits mostly cytotoxic; hit rate 2% among 360,000;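 also: potency is read from the fitted curve at half-maximal effect; 0% = DMSO wells and -100% = cell-free medium wells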
#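 IDH1KD HT-1080 cells, 750/well, RPMI + 5% FBS; compound pinned after 2 h settling; 48 h, 37 °C; CellTiter-Glo luminescence; % activity normalised to DMSO and no-cell wells; curves fitted, classed by r2 and efficacy.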
# HT1080-NT tox – kills 2HG-producing HT-1080-NT fibrosarcoma cells. Potency, µM (doses to about 46.1 µM), for the others: at the highest dose activity, negative = less viability, most hits filed as cytotoxic. AID 686970. hit rate 1.6% among 360,000. HT-1080-NT fibrosarcoma viability, CellTiter-Glo ATP luminescence, 48 h;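 also: NT is the 2HG producing partner of a matched IDH1 knockdown line; potency is read from the fitted curve at half-maximal effect; 0% = DMSO-treated cells and -100% = media-only wells without cells; nearly all actives have a fitted effect of over 55% in size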
#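 HT-1080-NT; 750 cells/well; 5% FBS RPMI; 48 h compound, 37 degrees C; CellTiter-Glo luminescence; curve fitting and curve-class assignment.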
# * hit, by the source's call; i = inactive; ? = inconclusive; / = not tested or not shown; [ ] = remark or other dose. Unless noted, calls follow the shape of the dose curve; as a rule, active = well fitted curve in the direction sought with a large enough effect; inconclusive = small, poorly fitted or top-dose-only effect, or another doubt; inactive = no such curve, though single readings can be large; an effect the other way counts as inactive or inconclusive. Unless noted, % is scaled to controls: 0 for no effect and ±100 for the full control effect.
SMILES,IL1B secr inh,KB-3-1 cytotox,KB-V1 cytotox,HT1080 IDH1KD tx,HT1080-NT tox
C=CCOc1ccc(Br)cc1CNCCCN1CCOCC1,-62*,i,i,2%,-1%
Cc1cccc(-n2nnc(-c3nc(-c4ccccc4)no3)c2N)c1C,/,i,i,/,/
COC(=O)c1ccc(NC(=O)C(=O)NCCc2sc(-c3cccc(F)c3)nc2C)cc1,/,i,i,/,/
CCOCN(C(=O)Cn1cnc2cc(C)c(C)cc21)c1c(C)cccc1CC,/,?,5.2µM*,/,/
N=c1c2c(ncn1Cc1ccco1)Oc1cc(O)ccc1C2c1ccccc1 (stereo not given),-62*,?,?,-13%,-16%
CCN(CC)S(=O)(=O)c1ccc(C)c(NC(=O)CSc2nc3ccccc3[nH]2)c1,4,i,?,-15%,-9%
Cc1ccc(S(=O)(=O)Nc2cc(C)c(O)c(Sc3n[nH]c(C)n3)c2)cc1,-3,i,i,?,?
COc1ccc(N2C(=O)CC(N(CCc3ccc(S(N)(=O)=O)cc3)C(=S)Nc3ccccc3)C2=O)cc1 (stereo not given),2,i,i,-23%,?
Cc1cc2oc(=O)cc(Cn3ncc(Cl)c(Cl)c3=O)c2cc1Cl,-101*,13µM*,?,3.3µM*,?
COC(=O)/C=C1/S/C(=N/NC(=O)c2ccc(Cl)cc2Cl)NC1=O,/,i,i,-1%,-1%
Cc1cccc(OCc2nnc(SCC(=O)N(C(C)C)C(C)C)n2Cc2ccco2)c1C,0,i,10µM*,?,-12%
COc1ccccc1CNC(=O)N1CCN(c2ccccc2C)CC1,10,i,i,-14%,0%
CCOC(=O)c1cc2c(C)n(-c3ccc(C)cc3)c(C)c2ccc1=O,-66*,21µM*,5.8µM*,-20%,-29%
COc1cc(OC)c(OC)cc1CN(C)CC1CCCN(CCc2ccccc2F)C1 (stereo not given),?,i,?,?,-26%
COc1ccc(NC(=S)NCCc2c(C)[nH]c3ccc(OC)cc23)cc1,-52*,i,i,5%,7%
Nc1nn(-c2ccccc2)c(N)c1N=Nc1cccc(F)c1,15,5.8µM*,?,5.8µM*,16µM*
Cc1oc(-c2ccc(Cl)cc2)nc1CSCC(=O)NCCCN1CCOCC1,-3,i,16µM*,?,-7%
CCCCCOC(=O)c1cc(=O)[nH]c2ccccc12,14,8.2µM*,2.3µM*,-5%,-21%
Cc1ccc2nc(-c3ccncc3)c(Nc3ccccc3C)n2c1,/,i,i,/,/
O=C(CN(C(=O)CCC(=O)Nc1nccs1)c1ccc2c(c1)OCO2)NCc1ccccc1,-7,i,?,-11%,-7%
COc1ccc(-n2c(SCC(=O)NCc3ccc(F)cc3)nc3c([nH]c4ccccc43)c2=O)cc1,/,i,i,/,/
O=S(=O)(c1ccccc1)N1CCN(c2nnc(-c3ccccc3)c3ccccc23)CC1,3,i,i,16%,3%
Cc1cc(Cl)ccc1NC(=O)CN1CCN(C(=O)c2ccco2)CC1,0,i,i,13%,16%
Cc1ccc(NC(=O)c2ccco2)c(NC(=O)COc2ccccc2)c1,-7,i,i,0%,4%
CC(C)[C@H](NC(N)=O)C(=O)Nc1cccc(S(=O)(=O)N2CCOCC2)c1,12,i,i,1%,-12%
SMILES,IL1B secr inh,KB-3-1 cytotox,KB-V1 cytotox,HT1080 IDH1KD tx,HT1080-NT tox
Cc1ccc(CSCc2ccc(C(=O)NCCC(C)C)o2)cc1,-66*,i,i,-5%,-22%
CCOC(=O)c1[nH]c(C)c(C(=O)Nc2ccc(C)c(Cl)c2)c1C,0,?,i,13µM*,0%[9.24 µM]
COc1ccc2c(c1)CC(N1CCN(C)CC1)c1cc(OC)ccc1S2 (stereo not given),-93*,?,?,21µM*,?
COc1ccccc1NS(=O)(=O)c1ccc(C)c(NS(=O)(=O)c2cc(C(=O)O)cc(C)c2C)c1,i,i,i,27%,6%
CCOC(=O)c1c(C)n(C)c2ccc(OC)c(NC(=O)CN3CCC(C(=O)OCC)CC3)c12,4,i,?,13%,13%
Cc1ccc(-c2ccc(/C=C3\SC(N4CCOCC4)=NC3=O)o2)cc1,-95*,i,i,8.2µM*,9.2µM*
COc1ccc(CCN(Cc2ccccn2)C(=S)Nc2ccc(C)cc2)cc1OC,19,?,23µM*,-12%,-5%
COc1ccc2nc(NC(=O)c3ccccc3C(=O)O)sc2c1,4,i,i,-3%,-3%
CS(=O)(=O)c1ccccc1-c1nnc(NC(=O)c2ccc3ncsc3c2)o1,8,i,i,-13%,-3%
Nc1nc(SCc2ccccc2)sc1C(=O)N1CCCCC1,?,i,?,-9%,4%
O=C(Nc1ccc(N2CCN(C(=O)c3ccccc3)CC2)cc1)c1ccc2c(c1)OCCO2,-94*,/,/,-15%,-7%
Clc1ccc(-c2csc3ncnc(Cl)c23)cc1,-89*,i,i,-7%,-10%
O=C(c1nn2c(C(F)(F)F)cc(-c3ccccc3)nc2c1Cl)N1CCN2CCCC2C1 (stereo not given),-64*,i,i,-16%,-12%
Cc1ccc(-c2nc(CS(=O)CC(=O)NCCCN3CCN(Cc4ccccc4)CC3)c(C)o2)cc1 (stereo not given),-71*,i,i,?,-24%
CC(=O)NC(=C(Cl)Cl)S(=O)(=O)c1ccccc1,-100*,?,?,-6%,-6%
COc1ccc(S(=O)(=O)N(CCc2ccccc2)CC(=O)NCc2ccc(C)cc2)cc1,/,?,i,/,/
CC(=O)c1ccc(NC(=O)COc2ccccc2-c2nc(-c3cccc(C)c3)no2)cc1,/,i,i,/,/
CCOc1ccc(C2=Nc3ccc(Br)cc3C(c3ccc(N4CCOCC4)cc3)=NN2)cc1,-25,i,i,8%,18%
CC(C)(C)NC(=S)N/N=C/c1c(Cl)cccc1Cl,65,i,i,0%,-3%
Cc1ccc(NC(=O)CSc2nnc(-c3ccoc3C)n2CCCN(C)C)cc1Cl,-61*,i,i,-17%,-16%
Cc1ccccc1NC(=O)c1ccc(CN2CCc3ccccc3C2)cc1,-15,10µM*,?,-28%,-25%
COc1cccc(N2CCN(c3c4c(nc5ncnn35)CCC4)CC2)c1,-14,23µM*,?,-22%,-2%
O=C(CN1C(=O)CC(c2ccccc2)Sc2ccccc21)Nc1cccc(Cl)c1 (stereo not given),/,?,21µM*,/,/
